PubChem BioAssay AID2551 (National Center for Advancing Translational Sciences (NCATS), 2010)
Out of some 310,000 compounds screened, about 17,000 (5.5%) were called active. Where a call stands in place of a potency, no number is given. Inconclusive results (about 11%) are left out. Only a selection was taken, and actives are over-represented in it overall. Unmarked numbers belong to inactive results. Calls follow the shape of the dose curve; as a rule, active = well fitted inhibition curve with a large enough effect; inconclusive = small, poorly fitted or top-dose-only effect, or effect the other way; inactive = no such curve, though single readings can be large or run the other way.

These compounds were tested against Nuclear receptor ROR-gamma (Mus musculus) (UniProt P51450) (assay: qHTS for inhibitors of ROR gamma transcriptional activity). Conditions: Drosophila S2 Gal4-RORgamma UAS-luciferase reporter, 20 h; series mostly up to 53.6 µM.
Nuclear receptor ROR-gamma (Mus musculus), sequence (P51450 whole entry, looked up, the tested form may be a part): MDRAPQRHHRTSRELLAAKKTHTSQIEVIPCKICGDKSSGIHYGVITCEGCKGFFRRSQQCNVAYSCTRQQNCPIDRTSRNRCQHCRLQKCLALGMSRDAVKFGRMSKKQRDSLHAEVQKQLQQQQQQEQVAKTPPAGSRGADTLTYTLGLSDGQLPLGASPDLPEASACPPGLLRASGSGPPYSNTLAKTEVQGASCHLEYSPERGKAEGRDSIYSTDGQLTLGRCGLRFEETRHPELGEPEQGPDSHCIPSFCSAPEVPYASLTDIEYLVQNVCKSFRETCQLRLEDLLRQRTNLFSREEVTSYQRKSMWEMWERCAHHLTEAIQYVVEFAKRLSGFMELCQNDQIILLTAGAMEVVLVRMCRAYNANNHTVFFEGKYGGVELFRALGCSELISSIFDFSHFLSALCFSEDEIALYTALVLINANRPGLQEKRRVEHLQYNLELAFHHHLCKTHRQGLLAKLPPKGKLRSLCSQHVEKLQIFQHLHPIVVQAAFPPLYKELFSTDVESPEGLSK
Summary of the method: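 In this cell-based reporter format, copper sulfate (700 uM final) drives Gal4–ROR gamma fusion expression from a metallothionein promoter in Drosophila Schneider cells; compounds preincubated 1 hr, reporter read after 20 hr at ambient temperature.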
Also: nearly all actives have a fitted effect of over 60% in size.
Potency is read from the fitted curve at half-maximal effect.

SMILES	activity change, negative = inhibition	Potency
CC(=O)Nc1cccc([N+](=O)[O-])c1		inactive
COc1ccc(CS(=O)/C(Cl)=C(/Cl)C(=O)Nc2ccc(OC)nc2)cc1 (configuration not stated)		1.12 µM (active)
CCNc1ncc2ncc(=O)n(Cc3cccc(OC)c3)c2n1		12.6 µM (active)
Cc1ccc(OC(=O)c2cncc(Br)c2)c(C)c1	-23% [at 1.91 µM]	
Cc1c(C(C)(C)O)[nH]c2ccc(C#N)cc12		inactive
CC(C(=O)NCCc1ccc(S(N)(=O)=O)cc1)N1C(=O)CC(C)(C)Sc2ccccc21 (configuration not stated)		inactive
CC(=O)N1CCC(C(=O)OCc2ccc(Cl)cc2)(c2ccccc2)CC1		inactive
O=C(CN1CCN(Cc2ccccc2)CC1)Nc1ccc(F)c(F)c1		inactive
COc1ccc(NC(=O)c2cccc3c2C(=O)N(CC2CCCO2)C3)cc1OC (configuration not stated)		inactive
CCOC(=O)c1ccc(NC(=O)c2nc[nH]c2C(=O)N[C@@H](CCCCNC(=O)OC(C)(C)C)C(=O)OC(C)(C)C)cc1		11.2 µM (active)
O=C(O)c1cc([N+](=O)[O-])c(Nc2cccc3ccccc23)c([N+](=O)[O-])c1		inactive
CNC(=S)N1CCN(c2ccccn2)CC1		inactive
COc1ccc(C)cc1NC(=O)CN(C)S(=O)(=O)c1ccc2c(c1)n(C)c(=O)c(=O)n2C		inactive
COC(=O)Cc1cnc(NC(=O)CSc2nc(C(C)C)cc(=O)[nH]2)s1		inactive
Cc1ccc(S(=O)(=O)N2CCN(C(=O)CSc3cc(C)ccc3C)CC2)c(C)c1		3.16 µM (active)
Cc1cc(C)c(S(=O)(=O)c2cc(F)ccc2C)c(=O)[nH]1		inactive
Cc1cccn2c(=O)c(C=O)c(Nc3ccc(S(N)(=O)=O)cc3)nc12		inactive
Cc1cccc(N2CCN(S(=O)(=O)c3ccc(-c4cc(C)no4)s3)CC2C)c1 (configuration not stated)		inactive
COc1cccc(CN(C)CC2CCCN(CCc3ccc(Cl)cc3)C2)c1OC (configuration not stated)		inactive
CCCC[C@]12Cc3cc(OC)c(OC)cc3C(O1)C1=C(CC3(CCCCC3)OC1=O)O2	3.02% [at 10 µM]	
CCCn1c(C2CCCN2c2nc(-c3ccc(C)cc3)cs2)nc2cc(Cl)c(N3CCCCC3)cc21 (configuration not stated)		10 µM (active)
O=C(Nc1ccc(C(=O)O)c(O)c1)c1ccccc1		inactive

SMILES	activity change, negative = inhibition	Potency
Cc1ccc(Cn2c(C)c3cnn(CC(=O)NCc4ccccn4)c(=O)c3c2C)cc1		inactive
Cc1cccc(NC(=S)Nc2ccc(Cl)c(Cl)c2)c1		15.8 µM (active)
COc1cc(Br)c(-c2sc(Nc3ccccc3)n[n+]2-c2ccccc2)cc1OC		11.2 µM (active)
O=C(Nc1cccc2cccnc12)c1cccc(N2C(=O)CCC2=O)c1		inactive
COc1ccccc1OCCNC(=O)CCNC(=O)c1ccccc1Cl		inactive
O=C(Nc1cccc(Cl)c1)Nc1nnc(-c2ccccc2)o1		inactive
Cc1cccc(/C(N)=N/OC(=O)c2ccccc2Cl)c1		0.251 µM (active)
Cc1cccc(CSc2nnc(NC(=O)CSc3nnc(C)s3)s2)c1		inactive
COc1cc(CCC(=O)N2CCN(c3ccccc3Cl)CC2)cc(OC)c1OC		inactive
CCC1OC(c2ccc([N+](=O)[O-])cc2)=Nc2ccccc21 (configuration not stated)		inactive
CC(C)CC(=O)N1CCN(Cc2cccc(Cl)c2)CC1		inactive
CC(=O)c1nn(-c2cccc(C(F)(F)F)c2)c(=O)[nH]c1=O		inactive
Cc1ccc(C(=O)Nc2nnc(-c3cccs3)s2)cc1C		inactive
O=C(CN1CCC(NC(=O)C2CC2)CC1)Nc1ccccc1[N+](=O)[O-]		inactive
CCn1cc(C(=O)N[C@@H](C)C(=O)NCCO)c(=O)c2cc3c(cc21)OCO3		inactive
COc1ccccc1C(=O)N(Cc1ccc(C)o1)C1CCS(=O)(=O)C1 (configuration not stated)		inactive
Brc1ccccc1CN1CCC(Cc2ccccc2)CC1		inactive
Cc1cc(C(C)(C)C)n2nc(C)c(-c3ccccc3)c2n1		inactive
Cc1nnc(SCC(=O)NNC(=O)c2ccc(Cl)cc2)n1CC1CCCO1 (configuration not stated)		inactive
Cc1cccc(-c2c(NC(=O)c3ccco3)oc3ccc(Cl)cc3c2=O)c1		inactive
CCc1ccc(CN(C)C(=O)C2CCC(=O)N(Cc3cccc(OC)c3)C2)nc1 (configuration not stated)		inactive
COc1ccc(C(=O)NNC(=S)NC(=O)c2ccccc2)cc1		4.47 µM (active)

SMILES	activity change, negative = inhibition	Potency
O=C(NNC(=S)Nc1ccccc1)c1cccc(S(=O)(=O)N2CCOCC2)c1		inactive
COc1ccc(S(=O)(=O)n2nc(C)c(S(=O)(=O)N3CCOCC3)c2C)cc1		inactive
COCCCNC(=S)NNC(=O)C(O)(c1ccccc1)c1ccccc1		inactive
Cc1cc(C)c(C(=O)CSc2nc(C)cc(=O)[nH]2)c(C)c1		inactive
CCOC(=O)c1ccc(NC(=O)c2ccc(NC(=O)C3CCCO3)cc2)cc1 (configuration not stated)		inactive
CCN1CCN(c2cc3nc(C)n(Cc4ccccc4)c(=O)c3cc2NC(=O)c2ccccc2F)CC1		11.2 µM (active)
COCCn1c(C)cc(C(=O)CSc2ncnc3sc4c(c23)CCC4)c1C		inactive
O=C(O)/C=C/c1cn(-c2ccccc2)nc1-c1cccs1		inactive
CCOC(=O)CNc1nc(Cl)nc(Nc2ccccc2)n1		inactive
CC(=O)Nc1ccc(S(=O)(=O)Oc2ccc(/C=N/N=C3/NC(=O)C(CC(=O)O)S3)cc2)cc1 (configuration not stated)		inactive
O=C(NCc1ccncc1)NC12CC3CC(CC(C3)C1)C2		inactive
COc1ccc(-n2cc(-c3ccccc3)c3c(=S)nc[nH]c32)cc1		0.501 µM (active)
CCOc1ccc(-c2nc(N)ncc2-c2ccccc2OC)c(O)c1		inactive
CCOc1cccc(/C=N/N2C(=O)CSC2=S)c1O		3.16 µM (active)
Cc1cccc(NC(=O)C2CCCN(C(=O)NCc3ccccc3)C2)c1C (configuration not stated)		inactive
COc1ccc(C(=O)N2CCCCC2C(=O)Nc2ccc(-n3nc(C)cc3C)cc2)o1 (configuration not stated)		inactive
CN1C(=O)c2ccc(C(=O)Nc3ccc(Br)cn3)cc2C1=O		inactive
Cc1cc(C)nc(SC(C)C(=O)N/N=C/c2cccs2)n1 (configuration not stated)		inactive
CCCC(=O)Nc1cccc(NC(=S)NC(=O)C(C)Oc2ccc(Cl)cc2Cl)c1 (configuration not stated)		6.31 µM (active)
Cc1cc2nc(C(F)(F)F)cc(-c3cccs3)n2n1		inactive
O=C1C2CCCN2C(=O)N1CCCCN1CCN(c2cccc(C(F)(F)F)c2)CC1 (configuration not stated)		inactive
COc1ccc(/C=N/NC(=O)CNC(=O)c2ccc(S(=O)(=O)N3CCCC3)cc2)c(OC)c1		inactive

SMILES	activity change, negative = inhibition	Potency
CCCCC(CC)CNC(=O)CCCCn1c(=O)[nH]c2ccsc2c1=O (configuration not stated)		inactive
Cc1ccc(C2CCN(C(=S)Nc3cccc(Cl)c3)C2)cc1 (configuration not stated)		10 µM (active)
CC(C)(C)c1ccc(SCCc2ccncc2)cc1		inactive
O=C(O)c1cc(S(=O)(=O)NC2CCCc3ccccc32)ccc1O (configuration not stated)		inactive
Fc1cc(Br)ccc1NC(=S)Nc1cccnc1		inactive
COc1cc(C)cc(CN2CCC(Cc3ccccc3)CC2)c1O		inactive
O=C(NNS(=O)(=O)Cc1ccccc1)c1ccc([N+](=O)[O-])cc1		inactive
CC1CCCN(S(=O)(=O)c2ccc(C(=O)Nc3nnc(-c4ccncc4)o3)cc2)C1 (configuration not stated)		inactive
COc1ccc(Cc2nnc(N/N=C/c3ccccc3O)[nH]c2=O)cc1OC		3.98 µM (active)
CCNC(=O)CC1C(=O)N(c2ccc(OC)cc2)C(=O)N1CCOC (configuration not stated)		inactive
COc1ccc(CCN2CC(C(=O)NCCN3CCNC3=O)CCC2=O)cc1 (configuration not stated)		inactive
COc1ccc(Cc2nnc(NC(=O)c3ccc(OC)cc3OC)s2)cc1		inactive
Cc1cccc(NC(=O)CSCC(=O)Nc2nnc(C3CC3)s2)c1		inactive
CC1(C)Cc2ccccc2/C(=C/C(=O)c2ccccc2)N1		inactive
CCCNC(=S)N1CCC(NC(=O)c2ccc(OC)cc2)CC1		inactive
COc1ccc(NC(=O)CN2C(=O)COc3ccc(S(=O)(=O)N4CCOCC4)cc32)c(OC)c1		inactive
CC(=O)Oc1cccc(C(=O)Nc2ccccc2NC(=O)c2cccc(OC(C)=O)c2)c1		inactive
Cc1ccccc1NC(=O)C1CCN(C(=O)NC2CCCCC2)CC1		inactive
Cc1nc(CN(C)C(=O)CC2C(=O)NCCN2Cc2ccc(F)cc2)cs1 (configuration not stated)		inactive
O=C(CCc1nnc2ccc(NCCCN3CCCC3=O)nn12)NCc1ccccc1Cl		inactive
CC(=O)N1CCN(c2ccccc2NC(=S)NC(=O)c2cc3ccccc3o2)CC1		11.2 µM (active)
COc1ccc(NC(=O)CCCN2C(=O)C(c3ccccc3)Oc3cccnc32)cc1 (configuration not stated)		inactive

SMILES	activity change, negative = inhibition	Potency
Cc1[nH]c2ccccc2c1C(=O)CN1CC(C)CC(C)C1 (configuration not stated)		inactive
Cn1c(=O)n(C)c2cc(/C=N/NC(=O)c3cccc(Br)c3)ccc21		inactive
Cc1nc2ccc(C(=O)N(C)CC3CCCN(CCc4ccc(Cl)cc4)C3)cc2[nH]1 (configuration not stated)		inactive
Cc1nn(C)cc1C(=O)NNC(=S)Nc1ccc(Cl)cc1		11.2 µM (active)
CC(C)[C@H](NC(=O)N1c2ccccc2NC(=O)[C@@H]1C(C)C)C(=O)N[C@H](C(=O)O)c1ccccc1		inactive
CC1CCCCC1NC(=O)c1cn(C)c2ccc(S(=O)(=O)N3CCOCC3)cc2c1=O (configuration not stated)		inactive
O=c1c2ccccc2nc(N/N=C/c2ccccc2)n1O		11.2 µM (active)
CCc1cccc(CC)c1NC(=S)Nc1ccc2cn[nH]c2c1		inactive
O=C(/C=C/c1ccccc1[N+](=O)[O-])OC1CCCCC1=O (configuration not stated)		inactive
COc1ccccc1C(=O)N(C1=NC(C)CS1)c1ccc(Cl)cc1 (configuration not stated)		inactive
Cc1c(C)c2c(OCC(=O)NCCCO)cc3c(c2oc1=O)CCC(C)(C)O3		inactive
CC(C)CCn1cnc2c1c(=O)n(CC(=O)NC(N)=O)c(=O)n2Cc1ccccc1		inactive
Cc1cccc2c1cnn2C(=O)CCC(=O)NC1CCCCC1		inactive
COc1ccc(OCC(O)CN(C)C(=O)C(C)Oc2ccccc2)cc1 (configuration not stated)		inactive
O=C(C/C(=N\NC(=O)c1ccccc1Br)C(F)(F)F)c1cccs1		14.1 µM (active)
CC1CCCCN1C(=O)Cn1c(=O)oc2cc(S(=O)(=O)N3CCCCC3)ccc21 (configuration not stated)		inactive
CC(CCc1ccc(O)cc1)NCc1ccc(Cl)cc1Cl (configuration not stated)		inactive
CCN1CCN(c2ccc(NC(=O)c3cnccn3)cc2)CC1		inactive
O=C(c1ccc(OC2CCN(C/C=C/c3ccc(F)cc3)CC2)cc1)N1CCCCC1		inactive
